# This is part of a sample that, as a whole, favours compounds with a hit. Of some 83,000 tested, about 20% had one in any assay.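 Note: values are percent growth. 100 is the growth of untreated cells, values between 100 and 0 indicate rising inhibition; between -100 and 0 indicates cell death.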 Unmarked numbers belong to inactive results. Activity calls are given as the source filed them. How the source made its calls: active means growth percent below 10; inactive means the rest.
# How the values were obtained:
# Test in all cases: NCI-60 one-dose screen, 48 h (100 = growth as untreated, 0 = no growth, -100 = all killed)
# Conditions in all cases: 10 µM unless noted
# DU-145 prostate = tested on: DU-145 prostate
# K-562 leukemia = tested on: K-562 leukemia
# MALME-3M melanoma = tested on: MALME-3M melanoma
# MDA-MB-231 breast = tested on: MDA-MB-231 breast
# RXF 393 renal = tested on: RXF 393 renal
# SF-268 CNS = tested on: SF-268 CNS
# SF-295 CNS = tested on: SF-295 CNS
# SF-539 CNS = tested on: SF-539 CNS
# UACC-257 melanoma = tested on: UACC-257 melanoma
# M14 melanoma = tested on: M14 melanoma
Structure (SMILES),growth (DU-145 prostate),growth (K-562 leukemia),growth (MALME-3M melanoma),growth (MDA-MB-231 breast),growth (RXF 393 renal),growth (SF-268 CNS),growth (SF-295 CNS),growth (SF-539 CNS),growth (UACC-257 melanoma),growth (M14 melanoma)
CCc1n(Cc2ccc3ccccc3n2)cc[n+]1Cc1ccc2ccccc2n1,51.7%,24.9%,-9.45% (active),31.1%,46.6%,29.6%,64.7%,24.5%,-16.5% (active),46.6%
COC(=O)c1c2c(c(C)[n+]([O-])c1C)C(=O)C(NCc1cccc(Cl)c1)=CC2=O,38.3%,6.86% (active),-96.2% (active),3.99% (active),34.3%,16.2%,42.5%,4.07% (active),-37.5% (active),1.44% (active)
O=C1C(Nc2ccccn2)=C(I)C(=O)c2ncccc21,-93.6% (active),1.75% (active),-99.6% (active),-31.8% (active),-60.8% (active),-33.1% (active),-31.6% (active),-98% (active),-27.9% (active),-84.5% (active)
N=C(N)c1ccc(-c2ccc(-c3cc(Cl)cc(Cl)c3)s2)nc1,1.39% (active),-4.72% (active),78.6%,61.1%,90.3%,88.4%,57.1%,57.2%,106%,79.5%
COc1cc(OC)c(C(=O)C(CN(C)C)CN(C)C)cc1OC,87.3%,-42.3% (active),-87.8% (active),-59.7% (active),-75% (active),99.1%,101%,67.7%,8.98% (active),-31.6% (active)
CC(=O)OC[C@]12CC[C@@H]([C@@H](C)c3nnc(-c4ccncc4)o3)[C@@H]1[C@H]1CC[C@@H]3[C@@]4(C)CC[C@H](OC(C)=O)C(C)(C)[C@@H]4CC[C@@]3(C)[C@]1(C)CC2,102%,46.4%,99.7%,76.3%,104%,92%,74.9%,94.2%,75.3%,91%
CNC(=O)c1cc(Oc2ccc3c(c2)sc2nc(-c4ccc(OC)cc4)cn23)ccn1,8.28% (active),33.8%,68.3%,62.2%,45.7%,80.1%,14.1%,83.6%,46.5%,57.9%
NNCCc1ccc(NC(=O)CCCc2ccc(C(=O)Nc3ccccc3N)cc2)cc1,90.7%,43.5%,56.9%,67.5%,75.2%,72.3%,69%,60.8%,41.4%,72%
CCN1C2CCC1/C(=C\c1ccc(F)cc1)C(=O)/C2=C/c1ccc(F)cc1,9.04% (active),20.5%,55.7%,62.5%,57.9%,38.4%,36.3%,51.8%,50.8%,35.9%
CC1CCN(C(=O)CCCl)c2ccccc21 (stereo not given),113%,147%,121%,85.4%,123%,99.7%,160%,126%,94.2%,95.4%
CCCC(CC)(C(=O)Nc1ccc2nc(C)cc(N)c2c1)C(=O)Nc1ccc2nc(C)cc(N)c2c1,111%,102%,105%,100%,117%,113%,108%,102%,99.7%,96.6%
CCOC(=O)C(=Cc1ccc(-c2ccccc2)cc1)C(=O)OCC,36.6%,20%,70.6%,53.3%,43%,37.5%,52.5%,21.4%,44.4%,42.5%
CCOC(=O)C(Cc1ccc(OC)cc1)C(=O)OCC,-35.4% (active),15.2%,58.1%,47.5%,-11.3% (active),30.2%,30.4%,19.9%,25.3%,46.3%
COC(=O)/C=C1/SC(=Nc2ccc([N+](=O)[O-])cc2)N(CCc2c[nH]c3ccc(O)cc23)C1=O,57.3%,52.5%,68.6%,61.1%,27.3%,43.7%,59.5%,66.2%,55.8%,46%
COc1ccc(/C=C2\COc3ccc(O)cc3C2=O)cc1,111%,24%,96.1%,92.8%,115%,99.4%,108%,102%,106%,90.8%
COc1ccc(/C=C/C(=O)c2ccc(NC(=O)CSc3nc4c([nH]3)c(=O)n(C)c(=O)n4C)cc2)cc1OC,97.4%,79.3%,95.9%,84.4%,87.5%,83%,92.6%,80.1%,87.4%,92.5%
NC1(CO)COC(c2ccccc2)OC1 (stereo not given),115%,89.5%,109%,112%,104%,110%,113%,109%,98.4%,118%
Cc1ccc(/C=C(\C#N)n2nnc3cc(F)c(F)cc32)cc1,-3.37% (active),4.34% (active),33%,12%,-0.406% (active),23.4%,36.6%,-25.5% (active),38%,-27.7% (active)
Cc1ccccc1Nc1cc(O)c2c(=O)cc(-c3ccccc3)oc2c1,26.8%,10.2%,47.9%,50.7%,28%,61.5%,27.1%,23.1%,80.6%,24.6%
CCN(CC)CCCN1C(=O)c2c(c(C)c3c(oc4ccc(O)cc43)c2C)C1=O,-58.8% (active),3.9% (active),87%,-80.9% (active),61.3%,66%,109%,1.71% (active),102%,86.6%
CN(Cc1cc(Br)cc(Br)c1O)Cc1cc(Br)cc(Br)c1O,54.8%,21.3%,73.2%,39.6%,55.4%,45.3%,32.1%,39.5%,46.8%,37.3%
C=C1C(=O)O[C@H]2[C@H]1CC/C(COC(=O)c1cc3cc(Cl)ccc3[nH]1)=C\CC[C@@]1(C)O[C@@H]21,-96.1% (active),-21.1% (active),-76.9% (active),-77.8% (active),-88.7% (active),-88.3% (active),39.2%,-90.4% (active),-76.3% (active),-56.9% (active)
C=CCn1c(SCC(=O)Nc2ccc(/C(C)=N/O)cc2)nnc1-c1cc(-c2ccc(S(N)(=O)=O)cc2)nc2ccccc12,105%,38.8%,88.9%,74.1%,93.5%,67.1%,98.4%,64.2%,92.7%,93.5%
[2H]C([2H])([2H])Oc1ccc(F)cc1/C=C/C(=O)/C=C(O)/C=C/c1cc(F)ccc1OC([2H])([2H])[2H],95.3%,84%,104%,108%,103%,89.8%,103%,107%,89.6%,85.1%
CN1CCN(CCOc2ccc(-c3cnc4c(-c5cccc(F)c5F)cnn4c3)cc2)CC1,8.58% (active),-31.3% (active),-44% (active),85%,97%,25.3%,-3.66% (active),-72.5% (active),-19.1% (active),-78.9% (active)
CCCCCCCCCCCCCCCCCCOc1ccccc1CC(=O)NCC[N+]1(C)CCCCC1,68.7%,34.2%,44.9%,36.6%,18.4%,34%,90.2%,84%,88.3%,68.3%
Nc1nc(N)c2c(n1)NC(c1cccc(Nc3ccnc4cc(C(F)(F)F)ccc34)c1)CC(c1ccc(Br)cc1)=N2 (stereo not given),71.2%,10.5%,53.6%,57.3%,40.7%,61.4%,52%,83.9%,71.5%,42.9%
